# Whole data set: some 33,000 sequences, median “E-score (-0.5 to 0.5)” near -0.012, cut for the highest 2% near 0.27. Shown is part of a subset that was picked to be rich in the highest values.
# Target: T1, Vhr1 (UniProt P40522)
# T1 sequence: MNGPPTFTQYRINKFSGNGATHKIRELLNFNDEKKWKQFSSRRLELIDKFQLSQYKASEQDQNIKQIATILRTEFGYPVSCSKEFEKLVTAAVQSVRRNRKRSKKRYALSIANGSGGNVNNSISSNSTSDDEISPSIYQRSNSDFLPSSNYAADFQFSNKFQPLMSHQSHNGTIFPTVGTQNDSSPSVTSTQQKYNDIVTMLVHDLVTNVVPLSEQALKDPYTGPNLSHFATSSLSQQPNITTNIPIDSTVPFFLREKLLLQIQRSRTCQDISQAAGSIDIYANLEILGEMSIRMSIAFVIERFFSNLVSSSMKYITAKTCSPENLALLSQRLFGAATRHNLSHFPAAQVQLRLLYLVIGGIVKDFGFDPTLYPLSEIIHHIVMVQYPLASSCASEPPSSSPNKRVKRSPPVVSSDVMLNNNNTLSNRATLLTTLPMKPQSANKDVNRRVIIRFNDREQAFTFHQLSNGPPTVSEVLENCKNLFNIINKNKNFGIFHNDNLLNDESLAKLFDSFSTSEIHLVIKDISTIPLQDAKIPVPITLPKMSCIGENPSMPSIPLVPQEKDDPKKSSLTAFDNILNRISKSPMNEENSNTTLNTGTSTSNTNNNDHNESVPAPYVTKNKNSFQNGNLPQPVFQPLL
# Test: PBM E-score (8-mer binding enrichment) (E-score (-0.5 to 0.5)); higher = stronger / more preferred TF binding
# Details: protein concentration: 200 nM; construct: GST-full length
# Protocol: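 Universal 'all 10-mer' protein binding microarrays (Agilent AMADID 015681) probed with GST-tagged S. cerevisiae TFs (full-length or DBD) made by in vitro transcription/translation (PURExpress), about 100-200 nM. Bound TF was detected with fluorescent anti-GST. Each ungapped 8-mer (which stands for itself and its reverse complement) is scored by the PBM enrichment score (E-score), a modified Wilcoxon-Mann-Whitney statistic from -0.5 to +0.5, computed with the Universal PBM Analysis Suite. Scale: above 0.35 generally sequence-specific binding.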
row,Sequence,PBM E-score
1,AGTCACGG,0.417
2,ACTCTACA,0.0564
3,CGTCGCGA,0.181
4,CAAGACTG,-0.0294
5,CAGACTAA,0.117
6,AGGTCATG,0.136
7,GCGAAACC,-0.0227
8,AAACCAGT,0.0233
9,GGTAATGA,0.023
10,AATCATGA,0.331
11,ACTCGCTA,0.133
12,GCCTCAAA,-0.0409
13,AGTATGAG,0.0941
14,CTGAGCCA,0.247
15,CTGTCATA,0.0334
16,AGAGTATC,-0.0198
17,AGGGCCAA,-0.299
18,CACGGTGC,0.0709
19,AGAGTCAT,0.45
20,AGATCCCG,0.297
21,CTCACTCA,0.0981
22,ACGACTAT,0.195
23,AGCCGTCA,-0.0405
24,ACTGTTGG,0.034
25,TGGTTGAA,-0.0692
26,GCCATAGC,-0.0742

row,Sequence,PBM E-score
1,AAAGTTCG,-0.228
2,AGTAGTCC,0.0701
3,GGTTGTGA,0.143
4,CAACCCGG,-0.116
5,ATTCACAG,-0.0154
6,GATATATA,0.284
7,CACCAAGG,0.0118
8,ACCCGATG,0.137
9,CAGAGTCA,0.344
10,TAGTCGCA,0.309
11,CGTGACCC,0.141
12,ACGTTATG,-0.0459
13,ACCCTCCC,0.307
14,CACTATGA,0.173
15,TATCACCA,0.0885
16,GACTCGCA,0.319
17,ATTAGCAA,0.124
18,CAGTCACG,0.365
19,CAAGTTCC,-0.216
20,ATTTACAA,-0.101
21,ACTGATCC,0.0497
22,ACGACTTA,-0.0824
23,ATTAGTGG,0.141
24,GCGACTAC,0.341
25,ATTATACG,0.303
26,ATCCAGGG,-0.0888

row,Sequence,PBM E-score
1,AGGCAGCC,-0.0232
2,ACACGACC,0.109
3,ACCCACCC,0.397
4,CGACAATA,0.0881
5,GGTGACTA,0.44
6,CAAGCAAG,-0.0582
7,CCAGTCAA,0.045
8,GAGGCAAC,-0.172
9,ACCCGCGA,0.144
10,AGGTCATA,0.0299
11,ACTCACCT,0.244
12,AATGAGTA,0.223
13,GACTCATA,0.388
14,ATAGCGCC,0.0931
15,AACGTCAA,-0.269
16,TAGTGTGA,0.088
17,GAATGCAC,0.109
18,ACGACTCC,0.366
19,ATGGGTGC,0.0292
20,ACCGAGTC,0.254
21,ATCGCAAT,0.157
22,GATCAACA,-0.0766
23,AGTCACGC,0.426
24,ATAATCAC,0.308
25,AATCGTGT,0.0868
26,GTGTCTTA,0.0499

row,Sequence,PBM E-score
1,GGCAAGCA,-0.224
2,AAGTCCGA,-0.205
3,GCGGGTCC,-0.00354
4,GCCCACAC,0.069
5,ATTACTTG,0.164
6,GTCAGTCA,0.267
7,GCTGACAA,-0.0645
8,ATGAGTCG,0.462
9,CAGCAAGA,-0.0328
10,AGCTTGTA,-0.0135
11,ACCATGGG,0.108
12,ACTCATTC,0.367
13,CATATCGG,0.0424
14,ACTCCACA,0.277
15,GAGAGTAA,0.0595
16,ACGGTAAT,-0.0641
17,AACGGGCC,-0.204
18,CGTCATGC,0.0219
19,AATCAAGG,0.0679
20,GCTCTGCA,-0.201
21,GAAACTTA,-0.0802
22,CCCCGCCC,0.258
23,ACCTACGT,-0.0787
24,GCACAAGC,0.0452
25,TGGTCACA,0.035
26,CAGTCGAC,0.197

row,Sequence,PBM E-score
1,CTTACCCA,0.104
2,AAAGAGTC,0.0469
3,AACGGTTG,0.038
4,ATTATACA,0.00881
5,CGTACTCC,-0.0124
6,ACTATCTA,0.184
7,CCTTCGCC,-0.031
8,ACACAGAC,0.25
9,AGTCGACC,-0.0312
10,ACACTATC,0.151
11,GCCGTCTA,0.00852
12,CTATATCC,-0.00727
13,AGTCAGAA,0.18
14,ATCTCAAA,-0.0488
15,GATACTGA,0.159
16,GACTCGTA,0.327
17,CGAAGAAC,0.0807
18,AGGAGACG,-0.176
19,ATGTCATA,0.106
20,GCAGCTAA,-0.106
21,AACACACA,0.33
22,CCTGACGC,-0.197
23,AAAGATGC,-0.193
24,CCGCCCCG,0.365
25,ATCCGGAC,-0.192
26,ACTCACGC,0.366

row,Sequence,PBM E-score
1,CTTATCGC,-0.0118
2,CGGTCATA,-0.0676
3,AGTCTTGC,0.0289
4,CGATATGA,0.125
5,ACGTTGGA,0.0766
6,ATATTATC,0.0882
7,ATACTGTC,0.137
8,GGTCGACA,-0.0223
9,ACTGATAG,0.167
10,GCCTTGAC,-0.167
11,AGTAGTCG,0.292
12,AACCCTCC,-0.129
13,AGATCTGC,-0.0821
14,TAGTTGAA,0.134
15,ATGTATCA,0.267
16,ATTCATCG,0.121
17,CAACCGCC,-0.102
18,GTGAATGA,0.0662
19,CGGGAGTC,0.386
20,CCGTCATC,-0.0774
21,CCAAGCAC,0.112
22,GGCGAAGA,-0.152
23,CCTCTCGA,-0.142
24,CTCATAAC,0.00985
25,ACAATATA,0.221
26,TATATACA,0.162

row,Sequence,PBM E-score
1,ACCCGCGT,0.00191
2,ATTAGCGA,0.142
3,CACGCGTC,0.275
4,AGCGCAAT,-0.0761
5,AACTACTC,0.19
6,GGTCAGGA,0.0179
7,GATCCATC,0.194
8,ACGACTTG,-0.0454
9,CACTCATC,0.137
10,AGATCACC,-0.0605
11,AGACTAAA,0.0442
12,CCAGCTGG,0.301
13,AACCCATA,0.271
14,CGACTCCC,0.321
15,ATCATATC,0.3
16,ATGTCAGC,0.072
17,ATTGTGAA,-0.0037
18,AATTAATA,0.102
19,GTGTGTGA,0.298
20,GAGGGTGA,0.153

# From the supplement of paper PMC3334620
